Test results as given in PubChem BioAssay (NCATS).
Inconclusive results are not listed. Calls of active or inactive are those of the source. The call rests on the fitted dose curve; in most records, active means well fitted curve in the direction sought with a large enough effect; inconclusive means small, poorly fitted or top-dose-only effect, or another doubt; inactive means no such curve, though single readings can be large; an effect the other way counts as inactive or inconclusive.

Assays:
[1] = Cellular Toxicity (caspase-3) H-4-II-E (AID 663); details: H-4-II-E rat hepatoma; Potency: caspase-3 activation; series mostly up to 92.2 µM;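 further: cells exposed to compound for 16 hr before readout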
Procedure, shortened: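 H-4-II-E rat hepatoma, 1500 cells/well, 5 hr settle at 37 °C; compound 16 hr, 37 °C, complete medium; Caspase-Glo 3/7, 20 min RT; luminescence. DMSO = 0%, 100 uM tamoxifen = 100%; Hill-equation AC50.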

[2] = Cellular Toxicity (caspase-3) Hek293 (AID 664); details: HEK293 caspase-3 activation, DMSO = 0%, 100 µM tamoxifen = 100%; series mostly up to 92.2 µM;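 further: cells exposed to compound for 16 h at 37 °C before readout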
Procedure, shortened: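 Concentration-response qHTS: caspase 3/7 activation measured by luminescent aminoluciferin substrate cleavage after 16 h compound exposure of Hek 293 cells. AC50 from Hill equation, with DMSO as basal and 100 uM tamoxifen as 100%.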

[3] = Cellular Toxicity (caspase-3) N2a (AID 665); details: N2a cells, luminescence, normalized: DMSO 0%, 10 µM staurosporine 100%; series mostly up to 92.2 µM;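 further: compound exposure lasted 16 h at 37 °C before readout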
Procedure, shortened: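 Caspase-3/7 activation measured as luminescence from Caspase-Glo reagent (1 h, room temperature) after 16 h compound exposure of mouse N2a cells. AC50 values from Hill-equation concentration-response, scaled between DMSO and 10 uM staurosporine.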

[4] = Cellular Toxicity (caspase-3) NIH 3T3 (AID 666); details: NIH 3T3 caspase-3 activation, apoptosis/toxicity, 0% DMSO, 100% is 100 µM tamoxifen; series mostly up to 92.2 µM;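 further: caspase signal read after 16 h compound exposure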
Procedure, shortened: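 Caspase-Glo 3/7 luminescence reported caspase activation in 1000 NIH 3T3 cells/well after 16 h compound exposure at 37 C. DMSO set basal and 100 uM tamoxifen set 100% stimulation; concentration-response modeled with the Hill equation for AC50.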

[5] = Cellular Toxicity (caspase-3) Renal Proximal Tubule (AID 667); details: renal proximal tubule cells, primary cells freshly taken from rat, solvent-only wells 0%, staurosporine 100%; series mostly up to 91.7 µM;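 further: cells exposed to compound for 16 hours at 37 °C before detection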
Procedure, shortened: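 Caspase 3/7 activation measured by luminescent aminoluciferin release in primary rat proximal tubule cells after 16 hr compound exposure at 37 °C. AC50 from Hill-fitted concentration-response, scaled between DMSO and 10 uM staurosporine.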

[6] = biological target: Cytochrome P450 3A4 (Homo sapiens) (UniProt P08684); experiment: qHTS Assay for Inhibitors and Substrates of Cytochrome P450 3A4 (AID 884); details: recombinant CYP3A4, Luciferin-PPXE luminescence; series mostly up to 57.1 µM; further: nearly all actives have a fitted effect of over 50% in size
Cytochrome P450 3A4 (Homo sapiens), sequence (P08684 whole entry, looked up): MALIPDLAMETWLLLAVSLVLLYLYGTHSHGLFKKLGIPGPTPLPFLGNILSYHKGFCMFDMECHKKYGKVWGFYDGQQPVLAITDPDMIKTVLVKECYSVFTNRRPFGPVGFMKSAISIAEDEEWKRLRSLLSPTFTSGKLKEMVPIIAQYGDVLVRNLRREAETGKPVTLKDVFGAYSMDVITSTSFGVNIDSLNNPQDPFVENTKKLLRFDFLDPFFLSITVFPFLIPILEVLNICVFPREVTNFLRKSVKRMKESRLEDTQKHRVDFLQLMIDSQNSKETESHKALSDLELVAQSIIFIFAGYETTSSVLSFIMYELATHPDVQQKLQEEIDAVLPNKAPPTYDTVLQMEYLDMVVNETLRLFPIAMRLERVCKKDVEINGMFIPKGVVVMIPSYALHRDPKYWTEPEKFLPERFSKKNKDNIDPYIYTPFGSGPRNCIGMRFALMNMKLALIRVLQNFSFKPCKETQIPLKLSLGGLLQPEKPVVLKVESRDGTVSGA
Procedure, shortened: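 Luminescent readout of luciferin produced by CYP3A4 (20 nM) dealkylation of Luciferin-PPXE, 25 uM (its KM). NADPH-driven reaction ran 60 min at RT after 10 min compound preincubation; data scaled to 57 uM ketoconazole as 100% inhibition.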

[7] = Cell Viability - LYMP2-001 (AID 921); details: LYMP2-001 lymphoblastoid cell viability; series mostly up to 92.2 µM; further: nearly all actives have a fitted effect of over 70% in size
Procedure, shortened: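 Cellular ATP loss read by luciferase luminescence after 24 h compound exposure at 37 C in complete medium. LYMP2-001 lymphoblastoid cells, 2500/well; qHTS concentration-response data fitted with Hill equation for AC50.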

[8] = MultiTox-Fluor Cytotoxicity Assay - LYMP1-001 - Live Cells (AID 947); details: LYMP1-001 lymphoblastoid cells, live-cell protease fluorescence viability; series mostly up to 92.2 µM
[9] = Cell Viability - LYMP1-002 - Assay at 16 hr (AID 948); details: LYMP1-002 lymphoblastoid cell viability; series mostly up to 92.2 µM
Procedure, shortened: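 ATP luminescence (CellTiter-Glo) was measured after 16 hr compound exposure at 37 C of 2500 lymphoblastoid LYMP1-002 cells per well. Concentration-response curves were fitted with the Hill equation to give AC50.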

[10] = MultiTox-Fluor Cytotoxicity Assay - LYMP1-002 - Live Cells (AID 955); details: LYMP1-002 lymphoblastoid live-cell protease fluorescence viability; series mostly up to 46.1 µM;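 further: cells exposed to compound for 16 hours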
Procedure, shortened: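 After 16 h compound exposure at 37 C, live LYMP1-002 lymphoblastoid cells (2500/well) were quantified by cleavage of cell-permeant GF-AFC substrate, read at 405/510 nm after 60 min. Concentration-response fitted with Hill equation for AC50.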

[11] = MultiTox-Fluor Cytotoxicity Assay - LYMP1-002 - Dead Cells (AID 960); details: LYMP1-002 lymphoblastoid cells, dead-cell protease fluorescence; series mostly up to 46.1 µM; further: nearly all actives have a fitted effect of over 60% in size
Procedure, shortened: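 Dead-cell fluorescence (Ex/Em 485/520) after 16 h compound exposure at 37 C of LYMP1-002 lymphoblastoid cells in complete medium; AC50 by Hill equation, with data scaled between DMSO and 15 uM tetraoctylammonium bromide.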

[12] = MultiTox-Fluor Cytotoxicity Assay - LYMP1-003 - Dead Cells (AID 961); details: LYMP1-003 lymphoblastoid cells, dead-cell protease fluorescence; series mostly up to 92.2 µM; further: nearly all actives have a fitted effect of over 70% in size
Procedure, shortened: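 LYMP1-003 lymphoblastoid, 2500 cells/well, 5 hr settle then 16 hr cpd at 37 C; MultiTox-Fluor reagent 60 min RT; Ex/Em 485/520 dead-cell signal; norm. DMSO = 0%, 15 uM tetraoctylammonium bromide = 100%; Hill AC50.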

[13] = MultiTox-Fluor Cytotoxicity Assay - LYMP1-003 - Live Cells (AID 962); details: LYMP1-003 lymphoblastoid cells, MultiTox-Fluor live-cell protease fluorescence; series mostly up to 92.2 µM;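 further: cells exposed to compound for 16 hours at 37 °C; cytotoxic hits lower the live-cell protease signal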
Procedure, shortened: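 Live-cell protease activity (GF-AFC substrate, 405/510 nm, 60 min at room temperature) after 16 h, 37 C compound exposure of human lymphoblastoid LYMP1-003 cells; concentration-response fitted to the Hill equation for AC50.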

[14] = Cell Viability - LYMP1-003 - Assay at 24 hr (AID 963); details: LYMP1-003 lymphoblastoid cell viability; series mostly up to 92.2 µM
Procedure, shortened: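 Concentration-response qHTS: ATP loss measured by CellTiter-Glo luminescence after 24 h compound exposure at 37 C. Cells were LYMP1-003 human lymphoblastoid, 2500 per well. AC50 derived via standard Hill equation modeling.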

[15] = Cell Viability - LYMP1-003 - Assay at 40 hr (AID 964); details: LYMP1-003 lymphoblastoid viability; series mostly up to 92.2 µM; further: nearly all actives have a fitted effect of over 60% in size
Procedure, shortened: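 Viability is taken as cellular ATP, read by CellTiter-Glo luminescence after 40 h of compound exposure at 37 C. Cells: human lymphoblastoid line LYMP1-003 at 2500/well; AC50 values derived by Hill-equation fitting of concentration-response data.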

[16] = Cell Viability - LYMP2-003 (AID 965); details: LYMP2-003 lymphoblastoid cell viability; series mostly up to 92.2 µM;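 further: cells exposed to compounds for 24 h before reading; nearly all actives have a fitted effect of over 50% in size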
Procedure, shortened: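 CellTiter-Glo luminescence quantified ATP loss after 24 h compound treatment of LYMP2-003 lymphoblastoid cells at 37 C. Titration series were fitted with the standard Hill equation to give AC50.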

[17] = Cell Viability - LYMP2-004 (AID 966); details: LYMP2-004 lymphoblastoid cell viability, qHTS; series mostly up to 92.2 µM; further: nearly all actives have a fitted effect of over 65% in size
Procedure, shortened: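 AC50 values come from Hill modelling of concentration-dependent loss of intracellular ATP, measured by CellTiter-Glo luminescence. Human LYMP2-004 lymphoblastoid cells (2500/well) were exposed to compound for 24 h at 37 C.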

[18] = Cell Viability - LYMP2-005 (AID 967); details: LYMP2-005 lymphoblastoid cell viability; series mostly up to 92.2 µM
Procedure, shortened: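 LYMP2-005 human lymphoblastoid cells (2500/well) were treated with compounds for 24 h at 37 C. Intracellular ATP was then measured by CellTiter-Glo luminescence after 30 min at room temperature. AC50 values came from Hill-equation fits of qHTS concentration-response data.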

[19] = Cell Viability - LYMP2-009 (AID 968); details: LYMP2-009 lymphoblastoid cell viability; series mostly up to 92.2 µM; further: nearly all actives have a fitted effect of over 55% in size
[20] = Cell Viability - LYMP2-011 (AID 969); details: LYMP2-011 lymphoblastoid cells viability; series mostly up to 92.2 µM; further: nearly all actives have a fitted effect of over 60% in size
Procedure, shortened: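 Cytotoxicity qHTS with ATP content as read-out: lymphoblastoid cells (2500/well) exposed to compound for 24 h at 37 C, then luciferase luminescence measured. Concentration-response data fitted with the standard Hill equation to give AC50.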

[21] = Cell Viability - LYMP2-013 (AID 970); details: LYMP2-013 lymphoblastoid cells viability; series mostly up to 92.2 µM; further: nearly all actives have a fitted effect of over 55% in size
Procedure, shortened: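 qHTS cytotoxicity: ATP-dependent luminescence (CellTiter-Glo, 30 min room temperature) read after 24 h compound exposure at 37 C of 2500 LYMP2-013 lymphoblastoid cells per well. Concentration-response fitted with Hill equation to give AC50.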

[22] = Cell Viability - LYMP2-015 (AID 971); details: LYMP2-015 lymphoblastoid cell viability; series mostly up to 92.2 µM; further: nearly all actives have a fitted effect of over 55% in size
Procedure, shortened: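 Cytotoxicity readout: decrease in intracellular ATP (CellTiter-Glo luminescence) in 2500 LYMP2-015 lymphoblastoid cells/well after 24 h compound exposure at 37 C. Concentration-response data fitted with the standard Hill equation to give AC50.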

Measured: Potency

CCCCCCCCCCCC(=O)O
inactive: all assays above
